# Assay results reported in PubChem BioAssay (NCATS).
# Values joined by “and” are separate entries in the source; they are usually repeats but may differ in a detail not shown here. Identical values can stand only once. Records with an inconclusive call do not appear. Values without a mark were called inactive. Active and inactive are the calls of the source. Calls follow the shape of the dose curve; as a rule, active = well fitted curve in the direction sought with a large enough effect; inconclusive = small, poorly fitted or top-dose-only effect, or another doubt; inactive = no such curve, though single readings can be large; an effect the other way counts as inactive or inconclusive.
# What was measured:
# HEK293 = test: Cytotoxic Profiling of Annotated Libraries Using Quantitative High-Throughput Screening (AID 1296008); settings: Five cell lines viability, CellTiter-Glo ATP luminescence, 48-72 h; max response: hits give low values; also: nearly all actives have a fitted effect of over 60% in size
# How it was run: (§1)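 Cells exposed to compounds for 48 or 72 hr at 37 degrees Celsius. Viability read as ATP-coupled luminescence with CellTiter-Glo after 10 min at room temperature.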
# HaCat [1] = test: as above; settings: Five cell lines viability, CellTiter-Glo ATP luminescence, 48-72 h; max response: hits give low values
# How it was run: as §1
# KB-3-1 = test: as above; settings: Five cell lines viability, CellTiter-Glo ATP luminescence, 48-72 h; max response: hits give low values
# How it was run: as §1
# NIH3T3 = test: as above; settings: Five cell lines viability, CellTiter-Glo ATP luminescence, 48-72 h; max response: hits give low values
# How it was run: as §1
# MKL-2 = test: qHTS assay to identify novel small-molecules to repurpose for Merkel cell carcinoma treatment (AID 1296009); settings: MCC and control cell lines, CellTiter-Glo viability, 72 h; series mostly up to 46 µM; also: nearly all actives have a fitted effect of over 60% in size
# How it was run: (§2)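 CellTiter-Glo luminescence after 72 hr compound exposure at 37 degree celsius gave cell viability. Libraries NPC and MIPE were run as 8- and 11-point dose responses; RLUs normalized to DMSO (negative) and no-cell (cytotoxicity) controls.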
# UISO = test: as above; settings: MCC and control cell lines, CellTiter-Glo viability, 72 h; series mostly up to 46 µM
# How it was run: as §2
# C33A = test: Primary qHTS to identify gynecologic anti-cancer compounds using libraries of approved drugs and bioactive compounds (AID 1345084); settings: Gynecologic cancer cell panel viability, ATPlite luminescence, 48 h; series mostly up to 57.5 µM; also: nearly all actives have a fitted effect of over 55% in size
# How it was run: (§3)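 Five-concentration response, 48 h; readout is ATP-driven luciferase luminescence.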
# CASKI = test: as above; settings: Gynecologic cancer cell panel viability, ATPlite luminescence, 48 h; series mostly up to 57.5 µM
# How it was run: as §3
# Es-2 = test: as above; settings: Gynecologic cancer cell panel viability, ATPlite luminescence, 48 h; series mostly up to 57.5 µM
# How it was run: as §3
# HeLa = test: as above; settings: Gynecologic cancer cell panel viability, ATPlite luminescence, 48 h; series mostly up to 57.5 µM
# How it was run: as §3
# Hek293T = test: as above; settings: Gynecologic cancer cell panel viability, ATPlite luminescence, 48 h, control line for the selectivity index; series mostly up to 57.5 µM
# How it was run: as §3
# MKL-1 = test: qHTS assay to identify novel small-molecules to repurpose for Merkel cell carcinoma treatment (AID 1296009); settings: MCC and control cell lines, CellTiter-Glo viability, 72 h; series mostly up to 46 µM; also: nearly all actives have a fitted effect of over 60% in size
# How it was run: as §2
# WaGa = test: as above; settings: MCC and control cell lines, CellTiter-Glo viability, 72 h; series mostly up to 46 µM
# How it was run: as §2
# JEG-3 = test: Primary qHTS to identify gynecologic anti-cancer compounds using libraries of approved drugs and bioactive compounds (AID 1345084); settings: Gynecologic cancer cell panel viability, ATPlite luminescence, 48 h; series mostly up to 57.5 µM; also: nearly all actives have a fitted effect of over 55% in size
# How it was run: as §3
# MCC-26 = test: qHTS assay to identify novel small-molecules to repurpose for Merkel cell carcinoma treatment (AID 1296009); settings: MCC and control cell lines, CellTiter-Glo viability, 72 h; series mostly up to 46 µM; also: nearly all actives have a fitted effect of over 60% in size
# How it was run: as §2
# HACAT [2] = test: as above; settings: MCC and control cell lines, CellTiter-Glo viability, 72 h; series mostly up to 44.8 µM
# How it was run: as §2
# MCC-13 = test: as above; settings: MCC and control cell lines, CellTiter-Glo viability, 72 h; series mostly up to 46 µM
# How it was run: as §2
# CAOV3 = test: Primary qHTS to identify gynecologic anti-cancer compounds using libraries of approved drugs and bioactive compounds (AID 1345084); settings: Gynecologic cancer cell panel viability, ATPlite luminescence, 48 h; series mostly up to 57.5 µM; also: nearly all actives have a fitted effect of over 55% in size
# How it was run: as §3
# % is scaled to controls: 0 for no effect and ±100 for the full control effect; potency is read from the fitted curve at half-maximal effect.
smiles,measurement,setting,value
OCCCNc1cc(-c2ccnc(Nc3cccc(Cl)c3)n2)ccn1,Potency,HEK293,209 nM (active) and 231 nM (active)
same,Potency,HaCat [1],105 nM (active) and 820 nM (active)
same,Potency,KB-3-1,118 nM (active) and 206 nM (active)
same,Potency,NIH3T3,166 nM (active) and 580 nM (active)
same,Potency,MKL-2,0.296 µM (active)
same,Potency,UISO,0.148 µM (active)
same,Potency,C33A,0.562 µM (active)
same,Potency,CASKI,0.398 µM (active)
same,Potency,Es-2,0.224 µM (active)
same,Potency,HeLa,0.158 µM (active)
same,Potency,Hek293T,0.199 µM (active)
COCCOc1ccc2c(c1)ncn2-c1ccc2cccc(N3CCC(N)CC3)c2n1,Potency,HEK293,11.8 µM (active)
same,Potency,HaCat [1],18.7 µM (active) and 16.4 µM (active)
same,Potency,KB-3-1,16.6 µM (active) and 11.6 µM (active)
same,Potency,NIH3T3,1.48 µM (active)
same,Potency,MKL-1,20.9 µM (active)
same,Potency,UISO,26.4 µM (active)
same,Potency,WaGa,20.9 µM (active)
same,Potency,Es-2,28.2 µM (active)
same,Potency,JEG-3,17.8 µM (active)
COc1cc2c(cc1-c1c(C)noc1C)ncc1[nH]c(=O)n([C@H](C)c3ccccn3)c12,Potency,HEK293,5.26 µM (active) and 4.11 µM (active)
same,max response,HaCat [1],-12.8%
same,Potency,KB-3-1,16.6 µM (active)
same,Potency,NIH3T3,20.9 µM (active)
same,Potency,MCC-26,23.5 µM (active)
same,Potency,MKL-1,18.7 µM (active)
same,Potency,MKL-2,2.64 µM (active)
same,Potency,UISO,14.8 µM (active)
same,Potency,WaGa,5.9 µM (active)
same,Potency,C33A,inactive
same,Potency,CASKI,3.98 µM (active)
same,Potency,Hek293T,inactive
same,Potency,JEG-3,12.6 µM (active)
Cc1cc(Nc2nc(N[C@@H](C)c3ccc(F)cc3)c(C#N)cc2F)n[nH]1,Potency,HEK293,2.64 µM (active) and 1.3 µM (active)
same,Potency,HaCat [1],2.59 µM (active)
same,Potency,KB-3-1,1.05 µM (active) and 731 nM (active)
same,Potency,NIH3T3,3.72 µM (active) and 4.11 µM (active)
same,Potency,C33A,inactive
same,Potency,Es-2,14.1 µM (active)
same,Potency,HeLa,5.62 µM (active)
O=C(Cc1ccc(-c2ccc(OCCN3CCOCC3)cc2)cn1)NCc1ccccc1,Potency,HEK293,14.8 nM (active) and 184 nM (active)
same,outcome,HaCat [1],inactive
same,Potency,KB-3-1,26.4 nM (active) and 731 nM (active)
same,Potency,HACAT [2],inactive
same,Potency,MCC-13,0.0469 µM (active)
same,Potency,MCC-26,0.0935 µM (active)
same,Potency,UISO,0.0469 µM (active)
same,Potency,CASKI,inactive
same,Potency,Es-2,1.58 µM (active)
same,Potency,HeLa,1.58 µM (active)
Cc1ccc(S(=O)(=O)Nc2cc(Cl)ccc2C(=O)Nc2nc(-c3ccccc3)cs2)cc1,Potency,HEK293,11.8 µM (active)
same,outcome,HaCat [1],inactive
same,max response,KB-3-1,-7.08%
same,Potency,HACAT [2],inactive
same,Potency,MCC-13,inactive
same,Potency,MCC-26,inactive
same,Potency,MKL-1,inactive
same,Potency,MKL-2,inactive
same,Potency,WaGa,inactive
Cc1cc(CN2CCN(c3c(Br)cnc4nc(-c5ccc(N6CCN(C)CC6)cc5)[nH]c34)CC2)no1,Potency,HEK293,23.5 µM (active) and 9.2 µM (active)
same,Potency,HaCat [1],2.35 µM (active)
same,Potency,KB-3-1,18.7 µM (active) and 16.4 µM (active)
same,Potency,NIH3T3,13.2 µM (active) and 1.46 µM (active)
same,Potency,MCC-26,inactive
same,Potency,MKL-1,3.32 µM (active)
same,Potency,MKL-2,26.4 µM (active)
same,Potency,C33A,inactive
same,Potency,CASKI,inactive
same,Potency,Es-2,inactive
same,Potency,HeLa,1.58 µM (active)
same,Potency,Hek293T,inactive
same,Potency,JEG-3,inactive
COc1ccc(F)c(F)c1C(=O)c1cnc(NC2CCN(S(C)(=O)=O)CC2)nc1N,Potency,HEK293,1.05 µM (active)
same,Potency,HaCat [1],10.5 µM (active) and 5.17 µM (active)
same,Potency,KB-3-1,3.32 µM (active) and 4.11 µM (active)
same,Potency,NIH3T3,2.09 µM (active) and 3.26 µM (active)
same,Potency,MKL-2,11.8 µM (active)
same,Potency,UISO,2.96 µM (active)
same,Potency,C33A,10 µM (active)
same,Potency,CASKI,10 µM (active)
same,Potency,Es-2,3.16 µM (active)
same,Potency,HeLa,2.82 µM (active)
same,Potency,Hek293T,3.55 µM (active)
COc1cc2nccc(Oc3ccc(NC(=O)C4(C(=O)Nc5ccc(F)cc5)CC4)cc3)c2cc1OC,Potency,HEK293,14.8 µM (active) and 16.4 µM (active)
same,Potency,HaCat [1],16.6 µM (active) and 25.9 µM (active)
same,Potency,KB-3-1,23.5 µM (active)
same,Potency,NIH3T3,332 nM (active) and 1.64 µM (active)
same,Potency,MKL-1,2.96 µM (active)
same,Potency,WaGa,2.09 µM (active)
same,Potency,Es-2,inactive
same,Potency,HeLa,inactive
same,Potency,Hek293T,inactive
same,Potency,JEG-3,11.2 µM (active)
COc1cc2c(Oc3ccc(-c4cnc(Nc5ccc(F)cc5)n(C)c4=O)cc3F)ccnc2cc1OCCCN1CCOCC1,Potency,HEK293,4.69 µM (active)
same,Potency,HaCat [1],23.5 µM (active)
same,Potency,KB-3-1,9.35 µM (active)
same,Potency,NIH3T3,526 nM (active) and 5.8 µM (active)
same,Potency,UISO,11.8 µM (active)
same,Potency,C33A,inactive
same,Potency,CAOV3,inactive
same,Potency,CASKI,inactive
same,Potency,Hek293T,inactive
same,Potency,JEG-3,inactive
COc1ccc(OC)c(-c2nnc3ccc(-c4ccc(OC)c(O[C@@H]5CCOC5)c4)nn23)c1,Potency,HEK293,8.33 µM (active)
same,Potency,HaCat [1],1.46 µM (active)
same,Potency,KB-3-1,6.51 µM (active)
same,Potency,NIH3T3,33.2 µM (active)
same,Potency,MKL-2,18.7 µM (active)
same,Potency,HeLa,22.4 µM (active)
CN1CCN(c2cc(C(=O)Nc3ccc4c(c3)-c3c(c(C(N)=O)nn3-c3ccc(F)cc3)CC4)c(Cl)cn2)CC1,Potency,HEK293,20.9 µM (active)
same,outcome,HaCat [1],inactive
same,Potency,HACAT [2],inactive
same,Potency,MCC-13,inactive
same,Potency,MCC-26,inactive
same,Potency,MKL-1,26.4 µM (active)
same,Potency,MKL-2,26.4 µM (active)
same,Potency,UISO,inactive
same,Potency,WaGa,inactive
